Our source for the growth values is PubChem BioAssay (NCI).

About 83,000 compounds went through this panel and 20% of them were active in at least one assay; those are over-represented in the sample as a whole.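 Activity criterion: percent growth below 10, measured after cells in 96-well plates were exposed to a single compound concentration for 48 hours.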 Unmarked numbers belong to inactive results. Activity calls are given as the source filed them.

Among the test systems are NCI-H23 lung; NCI-H226 lung; NCI-H322M lung; HOP-62 NSCLC; NCI-H460 lung; HOP-92 NSCLC; NCI-H522 lung; A549/ATCC NSCLC; 786-0 renal; COLO 205 colon; DU-145 prostate; K-562 leukemia; MALME-3M melanoma; MDA-MB-231 breast; RXF 393 renal; SF-268 CNS; SF-295 CNS; SF-539 CNS; UACC-257 melanoma; M14 melanoma.
What all share (assay): NCI-60 one-dose screen, 48 h (100 = growth as untreated, 0 = no growth, -100 = all killed)
Common to all, as to settings: 10 µM unless noted

In the case of `CCCCN1CCCCn2c1nc1c2c(=O)n(C)c(=O)n1C`, the growth was 108% in the test on NCI-H23 lung; 104% in the test on NCI-H226 lung; 110% in the test on NCI-H322M lung; 103% with HOP-62 NSCLC; 101% with NCI-H460 lung; 95.7% with HOP-92 NSCLC. Moreover, the growth in the test with NCI-H522 lung was 90.1%; in the test with A549/ATCC NSCLC, 89%; in the test on 786-0 renal, 100%; with COLO 205 colon, 114%; in the test with DU-145 prostate, 105%; with K-562 leukemia, 91.2%. The growth was 116% with MALME-3M melanoma; 103% with MDA-MB-231 breast; 108% in the test on RXF 393 renal; 105% with SF-268 CNS; 106% in the test with SF-295 CNS; 116% in the test with SF-539 CNS. For the same molecule, the growth in the test on UACC-257 melanoma was 97%; in the test on M14 melanoma, 106%.

`CC(=O)OC(C)COc1ccc(-c2ccccc2)cc1` (stereo not given): the growth was 107% in the test with NCI-H23 lung; 106% in the test on NCI-H226 lung; 121% in the test on NCI-H322M lung; 102% with HOP-62 NSCLC; 105% in the test on NCI-H460 lung; 89.9% in the test with HOP-92 NSCLC. The growth in the test with NCI-H522 lung was 84.4%; in the test on A549/ATCC NSCLC, 54.9%; with 786-0 renal it was 93.4%; in the test with COLO 205 colon, 104%; with DU-145 prostate, 101%; in the test with K-562 leukemia, 97.9%. Besides, the growth in the test with MALME-3M melanoma was 118%; with MDA-MB-231 breast, 103%; in the test with RXF 393 renal it was 104%; in the test on SF-268 CNS, 96.1%; in the test with SF-295 CNS it was 97.5%; with SF-539 CNS, 101%. For the same molecule, the figures for the growth with UACC-257 melanoma and with M14 melanoma were 74.3% and 92.1%, respectively.

For `Cc1cc(N2CCCC2)nc(N(CCNc2ccnc3cc(Cl)ccc23)Cc2ccco2)n1`, the growth with NCI-H23 lung is 9.57% (active); in the test with NCI-H226 lung, 24.9%; in the test with NCI-H322M lung, 19.7%; with HOP-62 NSCLC, 43.3%; in the test with NCI-H460 lung, 15.8%; in the test on HOP-92 NSCLC it was -15% (active). Besides, the growth is 49.9% in the test on NCI-H522 lung; 48% in the test with A549/ATCC NSCLC; 4.55% (active) in the test with 786-0 renal; 15.9% in the test on COLO 205 colon; 50.3% in the test on DU-145 prostate; -1.93% (active) in the test with K-562 leukemia. In addition, the growth in the test with MALME-3M melanoma is 28.2%; in the test with MDA-MB-231 breast it was 11.7%; with RXF 393 renal, -0.497% (active); in the test on SF-268 CNS, 55.5%; in the test on SF-295 CNS, 18.8%; in the test on SF-539 CNS, -10.7% (active). For the same molecule, the values for the growth in the test with UACC-257 melanoma and in the test on M14 melanoma were 69.8% and -63.2% (active), respectively.

In the case of `Cn1cc(-c2csc(-c3cn(CCN)c4ccc(Br)cc34)n2)c2cccnc21`, the growth in the test on NCI-H23 lung was 78.4%; in the test with NCI-H226 lung, 85.1%; in the test on NCI-H322M lung, 75.3%; in the test with HOP-62 NSCLC it was 67.2%; in the test on NCI-H460 lung it was 16.4%; in the test with HOP-92 NSCLC it was 45.9%. Further, the growth in the test with NCI-H522 lung is 90.6%; in the test with A549/ATCC NSCLC, 37.5%; in the test on 786-0 renal, 73.1%; in the test with COLO 205 colon, -5.13% (active); in the test on DU-145 prostate, 58.5%; in the test with K-562 leukemia, 18.1%. Also, the growth was 97.5% in the test on MALME-3M melanoma; 62.4% in the test with MDA-MB-231 breast; 75.6% in the test with RXF 393 renal; 78.4% in the test on SF-268 CNS; 100% in the test on SF-295 CNS; 82.5% in the test on SF-539 CNS. Moreover, the values for the growth with UACC-257 melanoma and in the test with M14 melanoma were 92.8% and 86.1%, respectively.

`N#CC1=C(N)Oc2c(c(N)nn2-c2ccccc2)C1c1ccc(Cl)cc1Cl` (stereo not given): the growth in the test with NCI-H23 lung was 103%; in the test with NCI-H226 lung, 102%; in the test on NCI-H322M lung, 104%; with HOP-62 NSCLC, 92.8%; in the test with NCI-H460 lung, 106%; with HOP-92 NSCLC, 86.9%. In addition, the growth in the test on NCI-H522 lung is 90.5%; with A549/ATCC NSCLC, 108%; in the test on 786-0 renal it was 102%; in the test with COLO 205 colon it was 120%; in the test on DU-145 prostate, 105%; in the test on K-562 leukemia, 89.6%. Further, the growth in the test with MALME-3M melanoma is 104%; in the test on MDA-MB-231 breast it was 97.4%; in the test on RXF 393 renal, 109%; with SF-268 CNS it was 92%; in the test with SF-295 CNS, 106%; in the test with SF-539 CNS it was 94.3%. The growth in the test with UACC-257 melanoma is 104%; in the test with M14 melanoma, 96.7%.

Turning to `C[C@@H]1CCCCCCCCC[C@H](O)C(=O)C[C@@H](SC[C@@H](O)C(=O)O)C(=O)O1`, the growth was 96.5% in the test on NCI-H23 lung; 102% in the test with NCI-H226 lung; 116% in the test on NCI-H322M lung; 97.5% in the test with HOP-62 NSCLC; 108% in the test with NCI-H460 lung; 90.8% in the test on HOP-92 NSCLC. The growth in the test on NCI-H522 lung was 66.4%; in the test on A549/ATCC NSCLC, 85.8%; in the test with 786-0 renal, 85.7%; with COLO 205 colon, 117%; with DU-145 prostate it was 95.2%; in the test on K-562 leukemia, 15.5%. For the same molecule, the growth is 94.7% in the test with MALME-3M melanoma; 96% with MDA-MB-231 breast; 112% with RXF 393 renal; 98% in the test on SF-268 CNS; 104% in the test on SF-295 CNS; 97.8% with SF-539 CNS. In addition, the growth was 83.4% in the test on UACC-257 melanoma and 87% in the test on M14 melanoma.

For `C=C1C(=O)O[C@H]2[C@H]1CC/C(COC(=O)NCCc1c[nH]c3ccccc13)=C\CC[C@@]1(C)O[C@@H]21`, the growth with NCI-H23 lung is 59.5%; with NCI-H226 lung, 57.3%; in the test with NCI-H322M lung, 83.2%; with HOP-62 NSCLC, 57.7%; in the test on NCI-H460 lung it was 54.2%; in the test on HOP-92 NSCLC, -52% (active). In addition, the growth is -85.7% (active) in the test on NCI-H522 lung; 66.9% with A549/ATCC NSCLC; -50.3% (active) with 786-0 renal; -38.2% (active) in the test with COLO 205 colon; 11.7% with DU-145 prostate; 0.512% (active) with K-562 leukemia. Also, the growth is -33.5% (active) with MALME-3M melanoma; -19.3% (active) in the test on MDA-MB-231 breast; -89.3% (active) in the test with RXF 393 renal; 62.3% in the test with SF-268 CNS; 83.4% in the test on SF-295 CNS; -35.6% (active) in the test on SF-539 CNS. The growth is 63.3% in the test with UACC-257 melanoma and -52.1% (active) in the test with M14 melanoma.
